# In the supplement of paper PMC12067093, “Discovery and optimisation of a covalent ligand for TRIM25 and its application to targeted protein ubiquitination” (Chemical Science, 2025):
# Targets with the largest changes are over-represented here; the source holds about 21,000 in all.
# Compound: Cc1cc(ccc1-c1ccccc1)C(=O)N1CCCN(CC1)C(=O)CCl [compound 10]
# Assay: probe-labelled cysteine peptide fold change vs DMSO (competition) (log2 fold change); higher = less target engagement (more negative = stronger competition)
# Conditions: THP-1, incubation time: 4 h
# 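Also: competitive profiling in live THP-1 cells: cysteine peptides tagged with an iodoacetamide desthiobiotin (IA-DTB) probe, intensity after compound treatment relative to DMSO-treated cells.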
# Chain of UniProt P49916 (P49916 whole entry, looked up): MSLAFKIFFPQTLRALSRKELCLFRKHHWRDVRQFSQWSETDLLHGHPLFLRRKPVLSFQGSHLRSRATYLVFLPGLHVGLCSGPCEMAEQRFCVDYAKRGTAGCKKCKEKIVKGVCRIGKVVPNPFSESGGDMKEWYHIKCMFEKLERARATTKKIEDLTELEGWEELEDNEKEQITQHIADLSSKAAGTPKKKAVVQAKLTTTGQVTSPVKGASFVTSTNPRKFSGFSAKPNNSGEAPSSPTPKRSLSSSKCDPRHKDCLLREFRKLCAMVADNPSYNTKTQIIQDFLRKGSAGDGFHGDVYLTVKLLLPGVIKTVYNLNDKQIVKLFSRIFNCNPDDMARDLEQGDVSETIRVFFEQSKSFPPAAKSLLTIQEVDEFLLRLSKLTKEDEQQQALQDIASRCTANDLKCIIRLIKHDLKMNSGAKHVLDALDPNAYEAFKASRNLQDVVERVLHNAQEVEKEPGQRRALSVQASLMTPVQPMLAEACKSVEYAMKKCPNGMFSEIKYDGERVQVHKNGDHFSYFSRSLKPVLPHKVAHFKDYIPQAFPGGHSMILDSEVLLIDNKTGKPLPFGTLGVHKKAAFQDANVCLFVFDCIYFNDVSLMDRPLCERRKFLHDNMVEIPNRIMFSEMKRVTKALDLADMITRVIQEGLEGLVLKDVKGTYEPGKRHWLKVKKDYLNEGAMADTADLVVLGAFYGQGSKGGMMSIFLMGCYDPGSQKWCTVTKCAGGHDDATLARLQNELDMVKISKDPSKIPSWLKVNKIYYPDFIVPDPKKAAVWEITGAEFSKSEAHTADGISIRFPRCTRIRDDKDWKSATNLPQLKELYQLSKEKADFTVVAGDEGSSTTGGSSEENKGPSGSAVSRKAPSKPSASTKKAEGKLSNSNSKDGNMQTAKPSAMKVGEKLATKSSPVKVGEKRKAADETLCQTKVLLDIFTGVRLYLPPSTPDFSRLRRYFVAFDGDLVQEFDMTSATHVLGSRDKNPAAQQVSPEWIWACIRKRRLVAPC
# Chain of UniProt P36776 (P36776 whole entry, looked up): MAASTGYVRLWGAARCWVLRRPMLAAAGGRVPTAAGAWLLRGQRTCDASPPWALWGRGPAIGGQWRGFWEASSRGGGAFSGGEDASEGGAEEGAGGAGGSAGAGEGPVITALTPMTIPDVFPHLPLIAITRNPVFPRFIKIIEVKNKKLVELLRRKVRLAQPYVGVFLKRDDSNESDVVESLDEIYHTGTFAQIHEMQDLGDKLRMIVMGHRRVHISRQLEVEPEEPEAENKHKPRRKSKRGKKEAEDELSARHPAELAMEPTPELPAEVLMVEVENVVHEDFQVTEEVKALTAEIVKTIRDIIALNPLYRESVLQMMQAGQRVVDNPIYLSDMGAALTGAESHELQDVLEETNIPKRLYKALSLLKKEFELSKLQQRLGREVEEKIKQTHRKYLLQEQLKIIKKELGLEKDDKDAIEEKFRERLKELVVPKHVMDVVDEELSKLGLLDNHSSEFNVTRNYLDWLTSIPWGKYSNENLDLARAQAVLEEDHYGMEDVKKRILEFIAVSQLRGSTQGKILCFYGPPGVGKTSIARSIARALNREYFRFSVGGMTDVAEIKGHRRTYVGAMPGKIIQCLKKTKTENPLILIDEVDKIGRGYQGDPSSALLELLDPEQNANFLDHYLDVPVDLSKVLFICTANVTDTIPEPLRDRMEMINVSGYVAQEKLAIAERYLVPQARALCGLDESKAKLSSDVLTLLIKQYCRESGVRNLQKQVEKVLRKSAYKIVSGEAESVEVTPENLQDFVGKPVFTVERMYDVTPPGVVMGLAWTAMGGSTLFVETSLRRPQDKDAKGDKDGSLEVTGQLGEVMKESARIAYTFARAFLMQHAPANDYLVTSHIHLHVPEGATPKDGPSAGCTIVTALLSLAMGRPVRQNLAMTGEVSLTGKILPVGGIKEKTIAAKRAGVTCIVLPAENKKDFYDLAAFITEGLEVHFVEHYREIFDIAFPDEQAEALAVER
# Chain of UniProt O95232 (O95232 whole entry, looked up): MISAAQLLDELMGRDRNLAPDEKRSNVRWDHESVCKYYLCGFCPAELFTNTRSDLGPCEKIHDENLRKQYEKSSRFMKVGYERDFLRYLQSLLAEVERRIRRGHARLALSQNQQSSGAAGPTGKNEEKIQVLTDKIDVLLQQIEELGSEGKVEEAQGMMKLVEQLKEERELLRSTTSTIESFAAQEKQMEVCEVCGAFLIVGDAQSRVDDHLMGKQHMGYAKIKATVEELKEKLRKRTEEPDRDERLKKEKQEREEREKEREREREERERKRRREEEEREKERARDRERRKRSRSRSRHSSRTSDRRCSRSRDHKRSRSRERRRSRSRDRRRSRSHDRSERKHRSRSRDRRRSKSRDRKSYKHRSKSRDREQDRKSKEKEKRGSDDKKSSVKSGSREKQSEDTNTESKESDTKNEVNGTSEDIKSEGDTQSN
# Chain of UniProt P22033 (P22033 whole entry, looked up): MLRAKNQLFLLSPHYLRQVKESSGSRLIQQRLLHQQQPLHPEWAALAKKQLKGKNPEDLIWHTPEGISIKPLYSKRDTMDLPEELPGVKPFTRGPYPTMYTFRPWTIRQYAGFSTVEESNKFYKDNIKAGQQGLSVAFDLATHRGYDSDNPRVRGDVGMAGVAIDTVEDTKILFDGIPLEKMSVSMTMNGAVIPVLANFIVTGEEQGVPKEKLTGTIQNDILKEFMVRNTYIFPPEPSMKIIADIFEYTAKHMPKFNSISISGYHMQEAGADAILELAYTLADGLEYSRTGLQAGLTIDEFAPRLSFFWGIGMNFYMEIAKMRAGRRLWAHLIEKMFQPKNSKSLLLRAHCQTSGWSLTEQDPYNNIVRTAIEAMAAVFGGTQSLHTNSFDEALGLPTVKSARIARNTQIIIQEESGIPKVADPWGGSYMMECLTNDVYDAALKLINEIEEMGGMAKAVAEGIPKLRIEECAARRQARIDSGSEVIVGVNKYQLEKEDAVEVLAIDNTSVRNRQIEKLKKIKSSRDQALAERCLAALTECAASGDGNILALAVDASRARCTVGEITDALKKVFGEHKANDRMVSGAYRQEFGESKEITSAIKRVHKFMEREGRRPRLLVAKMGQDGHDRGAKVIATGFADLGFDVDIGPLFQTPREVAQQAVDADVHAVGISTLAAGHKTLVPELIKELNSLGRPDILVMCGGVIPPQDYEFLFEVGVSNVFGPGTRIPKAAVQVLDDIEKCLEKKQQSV
# Chain of UniProt O75608 (O75608 whole entry, looked up): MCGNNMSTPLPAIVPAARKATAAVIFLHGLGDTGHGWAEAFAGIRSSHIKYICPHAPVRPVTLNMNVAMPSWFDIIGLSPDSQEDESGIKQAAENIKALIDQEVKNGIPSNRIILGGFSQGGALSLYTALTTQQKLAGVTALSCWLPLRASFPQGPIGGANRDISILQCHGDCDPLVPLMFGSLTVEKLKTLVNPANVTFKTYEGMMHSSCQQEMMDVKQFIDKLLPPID
# Chain of UniProt P45984 (P45984 whole entry, looked up): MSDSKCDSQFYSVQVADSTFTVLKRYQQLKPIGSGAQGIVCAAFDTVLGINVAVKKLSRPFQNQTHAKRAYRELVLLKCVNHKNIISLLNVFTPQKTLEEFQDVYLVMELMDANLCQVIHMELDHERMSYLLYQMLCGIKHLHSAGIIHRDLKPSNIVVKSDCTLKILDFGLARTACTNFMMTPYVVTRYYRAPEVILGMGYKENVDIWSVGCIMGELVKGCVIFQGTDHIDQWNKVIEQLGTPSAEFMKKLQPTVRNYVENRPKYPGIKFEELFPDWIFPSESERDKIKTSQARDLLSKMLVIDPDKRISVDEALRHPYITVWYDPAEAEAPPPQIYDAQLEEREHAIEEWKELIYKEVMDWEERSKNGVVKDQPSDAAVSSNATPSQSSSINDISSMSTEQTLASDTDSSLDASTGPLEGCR
# Chain of UniProt Q14149 (Q14149 whole entry, looked up): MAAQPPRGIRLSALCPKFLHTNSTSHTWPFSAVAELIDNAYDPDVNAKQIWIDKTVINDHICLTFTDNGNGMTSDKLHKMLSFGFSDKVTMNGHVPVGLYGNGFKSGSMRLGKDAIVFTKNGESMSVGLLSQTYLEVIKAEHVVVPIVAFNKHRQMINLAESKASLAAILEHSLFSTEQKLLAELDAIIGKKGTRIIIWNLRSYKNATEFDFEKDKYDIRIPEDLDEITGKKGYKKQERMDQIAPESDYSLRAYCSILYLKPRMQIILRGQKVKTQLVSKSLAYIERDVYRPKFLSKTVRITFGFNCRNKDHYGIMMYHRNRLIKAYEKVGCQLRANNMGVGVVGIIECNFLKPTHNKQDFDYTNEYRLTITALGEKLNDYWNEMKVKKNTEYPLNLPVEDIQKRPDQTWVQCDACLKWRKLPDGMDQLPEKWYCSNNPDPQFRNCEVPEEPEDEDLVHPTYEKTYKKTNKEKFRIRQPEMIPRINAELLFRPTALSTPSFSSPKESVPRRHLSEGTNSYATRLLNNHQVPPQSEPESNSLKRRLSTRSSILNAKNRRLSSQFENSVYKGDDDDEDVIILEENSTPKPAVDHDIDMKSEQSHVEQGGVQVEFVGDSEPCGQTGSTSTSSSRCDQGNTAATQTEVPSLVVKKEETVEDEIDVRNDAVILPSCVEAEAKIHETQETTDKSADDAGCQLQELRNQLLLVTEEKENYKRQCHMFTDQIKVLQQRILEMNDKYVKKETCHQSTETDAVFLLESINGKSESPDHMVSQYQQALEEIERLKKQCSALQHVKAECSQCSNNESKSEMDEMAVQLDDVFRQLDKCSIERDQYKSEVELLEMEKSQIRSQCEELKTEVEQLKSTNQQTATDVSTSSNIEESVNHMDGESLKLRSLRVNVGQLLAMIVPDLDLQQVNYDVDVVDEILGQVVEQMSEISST
Target,probe-labelled cysteine peptide fold change (10 µM),probe-labelled cysteine peptide fold change (50 µM)
LIG3_P49916_929_KAADETLCQTK (UniProt P49916),-0.152,-1.24
LRP1_Q07954_3021_GGDPHSCK (UniProt Q07954),-0.193,-0.308
MDN1_Q9NU22_3985_KFEAVLSEPCR (UniProt Q9NU22),-0.313,-0.0822
MRPS31_Q92665_356_HFMELVTCGLSK (UniProt Q92665),0.0457,-0.112
LUC7L3_O95232_58_SDLGPCEK (UniProt O95232),-0.112,-0.363
MRPS18A_Q9NVS2_186_DNVCYSR (UniProt Q9NVS2),-0.0735,-0.099
MAPK9_P45984_222_GCVIFQGTDHIDQWNK (UniProt P45984),-0.0703,0.0724
LYPLA1_O75608_144_LAGVTALSCWLPLR (UniProt O75608),0.21,0.0595
MUT_P22033_560_CTVGEITDALK (UniProt P22033),0.0307,0.0797
MPI_P34949_289_GDCVECMACSDNTVR (UniProt P34949),0.0622,-0.0489
MYBBP1A_Q9BQG0_338_HYGEHVCTAK (UniProt Q9BQG0),0.0441,0.083
MORC3_Q14149_671_NDAVILPSCVEAEAK (UniProt Q14149),-0.296,-0.0456
MARS_P56192_309_QWNTLYLCGTDEYGTATETK (UniProt P56192),-0.0161,0.0949
MARS_P56192_389_CEHCAR (UniProt P56192),-0.00939,-0.304
LONP1_P36776_909_AGVTCIVLPAENKK (UniProt P36776),-0.00288,-0.138
